The text below walks through data of PMC4336329 (PLoS ONE, 2015).

In all, about 310,000 compounds went through this assay and about 14,000 (4.5%) showed an effect of 50% or more. Effects have a minus sign here. Only a selection was taken, and strong results are over-represented in it overall.
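Further: peak tail current of the secondary pulse compared with the same well before compound.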

Chain of human ether-à-go-go-related gene (hERG) potassium channel (Q12809 whole entry, looked up): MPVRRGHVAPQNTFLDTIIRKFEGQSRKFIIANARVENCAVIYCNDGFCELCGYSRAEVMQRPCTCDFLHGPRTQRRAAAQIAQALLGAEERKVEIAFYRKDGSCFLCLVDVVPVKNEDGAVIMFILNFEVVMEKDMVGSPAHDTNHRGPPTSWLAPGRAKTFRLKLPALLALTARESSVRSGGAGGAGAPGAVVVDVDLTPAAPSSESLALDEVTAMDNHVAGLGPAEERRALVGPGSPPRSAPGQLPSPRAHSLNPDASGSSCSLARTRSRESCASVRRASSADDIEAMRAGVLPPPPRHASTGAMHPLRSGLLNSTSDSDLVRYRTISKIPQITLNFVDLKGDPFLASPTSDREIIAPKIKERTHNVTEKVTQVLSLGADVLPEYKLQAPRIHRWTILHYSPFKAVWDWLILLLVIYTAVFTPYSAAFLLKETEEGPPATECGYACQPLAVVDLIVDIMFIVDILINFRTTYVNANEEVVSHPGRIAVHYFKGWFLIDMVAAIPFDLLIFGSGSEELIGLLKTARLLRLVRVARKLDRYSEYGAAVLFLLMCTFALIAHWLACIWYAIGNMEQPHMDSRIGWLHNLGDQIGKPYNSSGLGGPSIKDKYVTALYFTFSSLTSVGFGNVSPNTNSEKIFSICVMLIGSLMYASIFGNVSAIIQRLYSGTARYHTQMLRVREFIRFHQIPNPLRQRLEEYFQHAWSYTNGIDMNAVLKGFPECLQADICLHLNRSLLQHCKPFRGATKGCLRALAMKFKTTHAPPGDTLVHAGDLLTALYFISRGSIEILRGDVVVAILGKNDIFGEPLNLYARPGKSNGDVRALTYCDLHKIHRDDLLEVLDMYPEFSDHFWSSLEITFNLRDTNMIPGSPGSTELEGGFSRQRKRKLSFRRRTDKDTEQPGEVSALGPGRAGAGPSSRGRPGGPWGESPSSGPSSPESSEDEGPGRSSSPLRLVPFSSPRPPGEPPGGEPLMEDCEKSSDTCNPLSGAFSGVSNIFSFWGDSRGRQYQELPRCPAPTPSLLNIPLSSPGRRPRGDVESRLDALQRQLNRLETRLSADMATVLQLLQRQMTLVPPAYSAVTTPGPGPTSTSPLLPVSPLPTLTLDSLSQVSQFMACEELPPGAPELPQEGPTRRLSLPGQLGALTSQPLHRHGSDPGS

The experiment has as its target human ether-à-go-go-related gene (hERG) potassium channel (human, UniProt Q12809). In words: primary screen, population patch clamp on CHO cells stably expressing hERG; higher = less effect of the substance.
Take `O=C(CSc1ccccc1)Nc1ccc(N2CCN(c3ccccc3)CC2)c(F)c1`: the “hERG current change (%, negative = inhibition) at 10uM” value is 10.9%. For `COC(=O)c1ccc(/C=N/OCC(=O)NCc2ccc(F)cc2)cc1` the value was 17.9%; for `CCN(CC)CCCNC(=O)c1sc2nc(-c3ccc(F)cc3)cn2c1C`, -71.1%; for `CCC1(c2ccccc2)NC(=O)N(CC(=O)c2ccc3c(c2)OCO3)C1=O` (centres unmarked), -4.15%. As for `C=C1C(=O)C=C2CN(C(=O)c3ccccc3)[C@@](Cc3ccc(F)cc3)(C(=O)OC)[C@@H]12`, the figure is -3.22%. For `CCC(C)Nc1nc(-c2ccccn2)nc2ccccc12` (centres unmarked) the value was -50.2%. For the compound `O=C(CN1CCOCC1)Nc1ccccc1Cl`, the “hERG current change (%, negative = inhibition) at 10uM” value is on record as -8.73%. Consider `CSc1cccc(NC(=S)N(CCCN2CCC(C)CC2)Cc2cccs2)c1`, for which the “hERG current change (%, negative = inhibition) at 10uM” value is recorded as -72.9%. For `Cc1ccc(-c2c(C(=O)N3CCOCC3)oc(=O)c3ccccc23)cc1` the value was -17.8%; for `O=C(NCC(c1ccco1)N1CCc2ccccc2C1)C(=O)Nc1ccc(F)cc1F` (centres unmarked), -0.136%. For `CCC(=O)Nc1c2c(nn1-c1ccc(OC)cc1)CS(=O)C2` (centres unmarked) the value was 9.94%. `CC(=O)c1ccc(OCC(O)CN2CCN(c3ccccn3)CC2)cc1.Cl` (centres unmarked): the “hERG current change (%, negative = inhibition) at 10uM” value worked out at -25.8%.

As for `Cc1cc(C)n(C(=O)c2cccc(S(=O)(=O)N3CCCC3)c2)n1`, the “hERG current change (%, negative = inhibition) at 10uM” value is 6.46%. As for `Cl.O.O=C1C2CCCCN2C(=O)N1CCCCN1CCN(c2ccccc2Oc2ccccc2)CC1` (centres unmarked), the figure is -55.7%; as for `O=C(NCc1cccnc1)c1cc2nc(-c3ccc4c(c3)OCO4)cc(C(F)(F)F)n2n1`, 3.07%; as for `N#Cc1cnn(-c2cccc(Cl)c2)c1N`, 11.6%. For `O=C(CN1CCCC1)NC(c1ccccc1)c1ccccc1.O=C(O)C(=O)O` the value was -34.7%. As for `CN1CCc2cc3c(cc2[C@H]1[C@@H]1OC(=O)c2c1ccc1c2OCO1)OCO3`, the figure is 7.02%; as for `CCOc1cc(C)nc(N2CCC(C(=O)Nc3ccccc3OCC)CC2)n1`, 5.62%; as for `COc1ccc(C(CCN(Cc2ccc(OC)c(OC)c2)C(C)=O)c2ccccc2)cc1` (centres unmarked), -33.9%. Turning to `CC(=O)c1ccc(-n2c(C)c(C(C)=O)c3cc(O)ccc32)cc1`, the “hERG current change (%, negative = inhibition) at 10uM” value came out at 8.94%.

With `O=C(/C=C/c1ccccc1[N+](=O)[O-])N1CCN(c2ccccc2F)CC1`, the “hERG current change (%, negative = inhibition) at 10uM” value is listed as -13.8%. In the case of `N#CCCN1CCN(Cc2cc(-c3ccccc3)ccc2O)CC1`, the “hERG current change (%, negative = inhibition) at 10uM” value was determined as -48.8%.

Regarding `O=C(Nc1ccc([N+](=O)[O-])cc1)c1cc(-c2ccccn2)nc2c(Cl)cccc12`, the “hERG current change (%, negative = inhibition) at 10uM” value is reported as 33%.

`CCN(CC)Cc1c(C(=O)N/N=C/c2cccnc2)nnn1-c1nonc1N`: the “hERG current change (%, negative = inhibition) at 10uM” value is -10.9%. As for `O=C(Nc1ccccc1N1CCN(C(=O)c2ccccc2)CC1)c1ccco1`, the figure is -74.2%; as for `COC(=O)c1ccc(/C=C2/SC(=S)N(CCCC(=O)Nc3ccccn3)C2=O)cc1`, 15.4%.

Take `O=C(Nc1ccccn1)c1ccc2c(=O)n3c(nc2c1)CCCCC3`: the “hERG current change (%, negative = inhibition) at 10uM” value was -47.2%. As for `COc1ccc(NC2C=CS(=O)(=O)C2)cc1` (centres unmarked), the figure is 0.937%; as for `C[C@]12C=CC(=O)C=C1CC[C@H]1[C@@H]3C[C@@H](O)[C@](O)(C(=O)CO)[C@@]3(C)C[C@H](O)[C@@]12F`, 6.23%; as for `C=CCOc1ccccc1CN1CCC(n2nccc2NC(=O)c2ccccc2)CC1`, -64.4%. With `Cc1ccc(S(=O)(=O)Nc2ccc3nc(-c4cccn4C)[nH]c3c2)cc1`, the “hERG current change (%, negative = inhibition) at 10uM” value is given as -79.3%. As for `O=C1c2ccccc2C(=O)N1CCSc1nc2ccccc2c(=O)n1CCCN1CCOCC1`, the figure is -15.1%; as for `COc1ccccc1-c1coc2c(CN3CCCC(C)C3)c(O)ccc2c1=O` (centres unmarked), -2.44%. For `CSc1ccc(CN(C)C(=O)c2cccc(S(=O)(=O)N3CCN(Cc4ccccc4)CC3)c2)cc1` the value was -1.76%; for `COc1ccccc1/C=N/NC(=O)c1ccc(Cn2nc([N+](=O)[O-])cc2C)cc1`, -12.7%.

As to `O=C(NCC(c1ccco1)N1CCCC1)c1ccc(Cl)cc1` (centres unmarked), the “hERG current change (%, negative = inhibition) at 10uM” value is -22.8%. For `CCOC(=O)c1csc(NC(=O)c2ccc(OCC)cc2)n1` the value was -14.9%; for `Cc1noc(C)c1CSCC(=O)Nc1ccc(S(C)(=O)=O)cc1`, 15.2%; for `Cc1ccccc1N1CCN(CCCN2C(=O)C3CCCCN3C2=O)CC1` (centres unmarked), -9.54%.

Take `O=S(=O)(c1cccc(S(=O)(=O)N2CCC(n3nnc4ccccc43)CC2)c1)N1CCCCC1`: the “hERG current change (%, negative = inhibition) at 10uM” value is listed as -55.7%. As for `NC(=O)c1ccc[n+](CC(=O)c2cccc([N+](=O)[O-])c2)c1.[Br-]`, the figure is 16.9%; as for `O=C(O)/C=C\c1cccc(-n2cnnn2)c1`, -1.3%.

As to `Cc1cccc(-c2cc3nc(C)c(C)c(NCCCn4ccnc4)n3n2)c1`, the “hERG current change (%, negative = inhibition) at 10uM” value is given as -68.9%. As for `Cc1nc2c(sc3nc4c(cc32)COC(C)(C)C4)c(=O)n1Cc1ccccc1`, the figure is -10.6%. As for `CCOc1ccc(C2CC(=O)N(Nc3ccc([N+](=O)[O-])cc3[N+](=O)[O-])C2=O)cc1` (centres unmarked), the figure is -51.7%; as for `O=C(C1CCCN(S(=O)(=O)c2cccc3cccnc23)C1)N1CCN(c2ccc(F)cc2)CC1` (centres unmarked), -67.5%. As for `CCCCn1c(-c2csc(C(C)C)c2)n[nH]c1=S`, the figure is 20.9%; as for `CCO.N#CC1=C(N)Oc2c(oc(CO)cc2=O)C1c1ccccc1[N+](=O)[O-]` (centres unmarked), -1.44%; as for `COc1ccc(NC(=S)N2CCN(c3ccccn3)CC2)cc1`, -0.967%. In the case of `COC(=O)c1ccc(C(c2c(N)n(Cc3ccccc3)c(=O)n(C)c2=O)N2CCOCC2)cc1` (centres unmarked), the “hERG current change (%, negative = inhibition) at 10uM” value is -57.9%. `CCOC(=O)c1[nH]c2ccccc2c1NC(=O)COC`: the “hERG current change (%, negative = inhibition) at 10uM” value is on record as -4.53%. `CC(C)c1ccccc1OCCNC(=O)c1cncc(Br)c1`: the “hERG current change (%, negative = inhibition) at 10uM” value is on record as -60.6%. As for `Cc1ccc(Nc2c(-c3ccco3)nc3ccccn23)cc1`, the figure is 2.78%; as for `CCOc1ccc(Cl)cc1S(=O)(=O)N1CCCC1`, -6.06%.

Regarding `Cc1cccn2c(=O)c3cc(S(=O)(=O)c4ccccc4)c(=N)n(Cc4ccc(F)cc4)c3nc12`, the “hERG current change (%, negative = inhibition) at 10uM” value is listed as 24.7%. As for `C#Cc1ccc([C@@H]2C=C(C(=O)Nc3ccccc3)O[C@H](OCC)[C@H]2CCCO)cc1`, the “hERG current change (%, negative = inhibition) at 10uM” value stood at -22.2%. `CN(C)CCNc1oc(COc2cccc(Cl)c2)nc1C#N`: the “hERG current change (%, negative = inhibition) at 10uM” value is -16.1%. For `O=C(COC(=O)c1cnccn1)Nc1ccc2c(c1)OCO2` the value was 7.23%; for `CCOc1ccccc1-n1nnnc1SCC(=O)NCC1(N2CCOCC2)CCCCC1`, -67.7%. As for `CCN(Cc1ccccc1)Cc1cccc([N+](=O)[O-])c1`, the figure is -23.5%; as for `O=C(NCCO)c1cc([N+](=O)[O-])cc2c1C=Cc1ccccc1O2`, -31.4%.
